Data published in PubChem BioAssay AID1030 (National Center for Advancing Translational Sciences (NCATS), 2008).
In all, about 220,000 compounds went through this assay and about 16,000 (7.3%) were called active. About 25% were inconclusive and are not listed. Many of the other results were omitted from the sample, so actives are more common in it than they were. Values without a mark were called inactive. The call rests on the fitted dose curve; in most records, active means well fitted inhibition curve with a large enough effect (not every such curve was filed as active); inconclusive means small, poorly fitted or top-dose-only effect, or another doubt; inactive means no such curve, though single readings can be large or run the other way.

What follows are compounds tested against Aldehyde dehydrogenase 1A1 (Homo sapiens) (UniProt P00352) (assay: qHTS Assay for Inhibitors of Aldehyde Dehydrogenase 1 (ALDH1A1)). Details: Purified ALDH1A1, NADH fluorescence, propionaldehyde substrate; series mostly up to 75.3 µM; activity, negative = inhibition: at the top concentration.
Sequence of Aldehyde dehydrogenase 1A1 (Homo sapiens) (P00352 whole entry, looked up): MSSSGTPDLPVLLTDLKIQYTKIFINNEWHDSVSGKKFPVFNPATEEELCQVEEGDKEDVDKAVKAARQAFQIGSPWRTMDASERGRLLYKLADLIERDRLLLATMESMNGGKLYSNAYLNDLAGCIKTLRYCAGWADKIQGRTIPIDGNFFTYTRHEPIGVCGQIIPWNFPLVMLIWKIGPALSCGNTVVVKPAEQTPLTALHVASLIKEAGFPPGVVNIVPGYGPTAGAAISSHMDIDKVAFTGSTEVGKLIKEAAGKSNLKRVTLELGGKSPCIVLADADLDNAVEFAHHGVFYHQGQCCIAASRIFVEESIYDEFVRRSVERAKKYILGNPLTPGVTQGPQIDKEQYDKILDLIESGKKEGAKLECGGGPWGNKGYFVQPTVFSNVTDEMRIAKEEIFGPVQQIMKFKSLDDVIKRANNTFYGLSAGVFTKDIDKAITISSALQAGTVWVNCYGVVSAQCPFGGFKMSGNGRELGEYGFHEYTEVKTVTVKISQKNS
Potency means the concentration at half of the fitted maximal effect.
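Wherever activity, negative = inhibition is given: plate controls were no enzyme wells and a reference inhibitor.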

Row | Structure (SMILES) | activity, negative = inhibition [%] | Potency
1 | COc1ccc(-c2nc(CN3CCN(c4ncccn4)CC3)c(C)o2)cc1C | 7.29 | –
2 | CCOC(=O)n1c(SCC(=O)N(CC)CC)nc2ccccc21 | -7.08 | –
3 | N#Cc1cccc(CS(=O)(=O)c2nnnn2-c2cc(C(F)(F)F)cc(C(F)(F)F)c2)c1 | 3.86 | –
4 | COc1ccccc1CN(C)c1nnnn1-c1ccccc1 | 2.59 | –
5 | CCOc1ccc(NC(=O)CC2NCCNC2=O)cc1 (stereo unspecified) | 9.3 | –
6 | Cc1ccc(N(C(=O)c2ccc(S(=O)(=O)N(C)C)cc2)C2C=CS(=O)(=O)C2)cc1 (stereo unspecified) | -1.32 | –
7 | COc1ccc(OCC(=O)Nc2ccc(N3CCC(C)CC3)cc2)cc1 | 9.23 | –
8 | CC(C)OCCCNc1nc2c(c(=O)n(Cc3ccccc3F)c(=O)n2C)n1C | 2.22 | –
9 | CC(c1ccco1)N(C(=O)COc1ccccc1[N+](=O)[O-])c1ccccn1 (stereo unspecified) | -2.13 | –
10 | C/C(=N\N1CCN(Cc2ccc(C)cc2)CC1)c1ccco1 | 2.4 | –
11 | O=[N+]([O-])c1cc(Cl)cc(/C=N/NC(=S)Nc2cc(S(=O)(=O)N3CCOCC3)ccc2Cl)c1O | – | 0.178 µM (active)
12 | O=C(CSc1cccc[n+]1[O-])c1ccc(Cl)cc1 | 1.65 | –
13 | CCn1c2ccccc2c2cc(NC(=O)CNC)ccc21 | – | 25.1 µM (active)
14 | CC(C)(C)NC(=O)CN(C(=O)c1csnn1)c1ccccc1-c1ccccc1 | 3.31 | –
15 | Cc1ccccc1/[N+]([O-])=C/c1ccncc1 | – | 3.98 µM (active)
16 | COc1ccc(N2C(=O)CC(SC(C)C)C2=O)cc1 (stereo unspecified) | -19 | –
17 | N#C/C(=C(\O)C(F)(F)F)c1nnc2n1CCCCC2 | – | 4.47 µM (active)
18 | CCOC(=O)C1=C(CC)OC(N)=C(C#N)C1c1ccc(F)cc1F (stereo unspecified) | 10.9 | –
19 | Cc1nc2ccccc2n1CC(=O)N/N=C/c1cccnc1 | 7.97 | –

Row | Structure (SMILES) | activity, negative = inhibition [%] | Potency
20 | CCCCNC(=O)Nc1c(C)cc(SC#N)cc1C | – | 0.562 µM (active)
21 | CC(Sc1nc2cc(Cl)ccc2s1)C(=O)Nc1ccc2c(c1)OCO2 (stereo unspecified) | -1.3 | –
22 | N#CCSc1nc2ccccc2c(=O)n1-c1ccccc1 | – | 12.6 µM (active)
23 | O=C(CCc1ccc(S(=O)(=O)N2CCOCC2)cc1)NN=C1CCCCCCC1 | -9.69 | –
24 | CC(=O)c1ccc(N2CCN(S(=O)(=O)c3c(C)[nH]c(=O)[nH]c3=O)CC2)cc1 | 15.3 | –
25 | O=[N+]([O-])c1ccc2oc(-c3cccc(O)c3)nc2c1 | 3.55 | –
26 | Cc1cc(C)cc(NC(=O)CSc2ccccc2)c1 | -1.77 | –
27 | CN(C)/C=C(/C(=O)c1ccccc1)S(=O)(=O)c1ccc(Cl)cc1 | -1.39 | –
28 | CCC(=O)Nc1cccc(NC(=O)CSc2nnnn2C2CCCC2)c1 | – | 12.6 µM (active)
29 | NC(N)=NCCCc1cn(CC(=O)N2CCNCC2)nn1 | 0.974 | –
30 | CC(C)CC(=O)NC(=S)Nc1ccc(F)cc1F | -6.05 | –
31 | CN(CC(=O)Nc1ccc(S(=O)(=O)N2CCCC2)cc1)Cc1ccc(Cl)c(Cl)c1 | – | 20 µM (active)
32 | O=C(O)CCCCCNc1ncnc2ccc(Br)cc12 | 0.233 | –
33 | C/C(N)=C(/C#N)C(=O)COC(=O)c1cc(-c2ccccc2)nc2ccc(Br)cc12 | 3.96 | –
34 | CCOC(=O)CSC1=C(C#N)C(c2sccc2C)CC(=O)N1 (stereo unspecified) | 17.5 | –
35 | CCOC(=O)N1CCN(C(=O)Cc2ccc(-n3c(=S)[nH]c4ccccc4c3=O)cc2)CC1 | -10.4 | –
36 | Cc1nn(CC(=O)Nc2ccc(C#N)cc2)c(C)c1[N+](=O)[O-] | -1.5 | –
37 | COCCCN1C(=O)C(=O)/C(=C(/O)c2ccc3c(c2)CC(C)O3)C1c1cccnc1 (stereo unspecified) | – | 39.8 µM (active)
38 | O=C(CCl)N(Cc1cccc([N+](=O)[O-])c1)c1cccc(Cl)c1 | – | 0.158 µM (active)

Row | Structure (SMILES) | activity, negative = inhibition [%] | Potency
39 | CCOC(=O)c1sc2nc(C)nc(Nc3ccc(OC)c(OC)c3)c2c1C | -1.57 | –
40 | CCN(CC)CCNS(=O)(=O)c1ccc(/C=C/C(=O)O)cc1 | 4.64 | –
41 | O=C(O)Cc1ccc(NC(=O)c2cccs2)cc1 | 15.9 | –
42 | O=C(O)COc1ccc(/C=N/O)cc1Br | -1.14 | –
43 | CCOC(=O)N1CCN(C(=O)CSc2ccc(Cl)cc2)CC1 | -0.583 | –
44 | N#C/C(=C1/CCCN1)c1ccccn1 | 1.35 | –
45 | CCOc1cc(C(=O)OCC(=O)Nc2cccc(C)c2)ccc1OCC(=O)N1CCOCC1 | 26.8 | –
46 | S=c1[nH]nc(-c2ccncc2)n1/N=C/c1ccccc1Cl | -2.83 | –
47 | CCCNS(=O)(=O)c1ccc2c(c1)CCCN2C(C)=O | – | 22.4 µM (active)
48 | N#Cc1c(NC(=O)CSc2nc3ccccc3c(=O)n2Cc2ccco2)sc2c1CCCC2 | – | 25.1 µM (active)
49 | CN(C)c1nnnn1-c1ccc(Cl)cc1 | 8.16 | –
50 | CCCOCC(O)CC(CC)C(=O)NNC(=S)Nc1ccccc1 (stereo unspecified) | -9.33 | –
51 | Cc1ccc(NC(=O)CN2CCCCC2)c2c1CC(C)(C)O2 | -6.17 | –
52 | CN(C(=O)CSc1nnc(-c2c[nH]c3ccccc23)o1)C1CCS(=O)(=O)C1 (stereo unspecified) | -2.95 | –
53 | COC(=O)C1=C(C)NC(=O)CC1c1ccccc1OC (stereo unspecified) | -0.136 | –
54 | COc1cc(/C=C2/C(=O)ON=C2C)ccc1OCc1ccccc1F | 4.25 | –
55 | Cn1nnnc1SCc1cc(=O)[nH]c2ccccc12 | -5.31 | –
56 | COc1ccc(N2C(=O)CC(Nc3ccc(F)cc3)C2=O)c([N+](=O)[O-])c1 (stereo unspecified) | – | 17.8 µM (active)
